Results filed as inconclusive are left out. Active and inactive are the calls of the source. Unless noted, the call rests on the fitted dose curve; in most records, active means well fitted curve in the direction sought with a large enough effect in the repeat runs; inconclusive means weak or mixed curves; inactive means no such curve, though single readings can be large; an effect the other way counts as inactive or inconclusive.
How the values were obtained:
[1] = qHTS assay to test for compound auto fluorescence at 535 nm (green) in HEK293 cells (AID 720680)
[2] = qHTS assay to test for compound auto fluorescence at 460 nm (blue) in HEK293 cell free culture (AID 720681)
Procedure, shortened: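 Test compounds were pinned into cell-free culture medium (DMEM with 10% FBS) and fluorescence was read directly at Ex/Em 405/460 nm. Signals were expressed as fluorescence equivalents of triamterene, with DMSO vehicle as control.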

[3] = qHTS assay to test for compound auto fluorescence at 535 nm (green) in HEK293 cell free culture (AID 720682)
Procedure, shortened: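 Each library compound, or DMSO control, is added by pintool to medium alone, comprising DMEM and 10% FBS. Emission at 535 nm following 485 nm excitation is quantified against fluorescein.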

[4] = qHTS assay to test for compound auto fluorescence at 590 nm (red) in HEK293 cell free culture (AID 720683)
Procedure, shortened: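 Tox21 10K library compounds were pinned into cell-free DMEM with 10% FBS and fluorescence was read at excitation 540 nm. Activity is expressed as Rose Bengal sodium equivalency.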

[5] = qHTS assay to test for compound auto fluorescence at 590 nm (red) in HepG2 cell free culture (AID 720684)
Procedure, shortened: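 Ex 540 / Em 590 nm read of compound in cell-free MEM (10% FBS). Rose Bengal sodium reference.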

[6] = qHTS assay to test for compound auto fluorescence at 460 nm (blue) in HepG2 cell free culture (AID 720685)
Procedure, shortened: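 Cell-free plates of MEM plus 10% FBS received 23 nL compound or DMSO vehicle; blue-channel (405/460 nm) intensity scored against triamterene as reference fluorophore.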

[7] = qHTS assay to test for compound auto fluorescence at 460 nm (blue) in HepG2 cells (AID 720687)
Procedure, shortened: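 Cells (2,000/well in MEM with 10% FBS) attached overnight at 37 C, then were exposed to compound or DMSO for 1 hr at 37 C, 5% CO2. Fluorescence read at Ex/Em 405/460 nm, expressed as triamterene-equivalent signal.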

[8] = qHTS assay for identifying genotoxic compounds that show differential cytotoxicity against isogenic chicken DT40 cell lines with known DNA damage response pathways - wild type cell line (AID 743012); further: nearly all actives have a fitted effect of over 60% in size; further: potency means the concentration at half of the fitted maximal effect
Procedure, shortened: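 Endpoint: CellTiter-Glo luminescence, 30 min RT. Cells: wild type DT40, 300/well. Exposure: compounds in DMSO, 40 h, 37 C/5% CO2, after ~0.5 h pre-incubation.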

[9] = qHTS assay for identifying genotoxic compounds that show differential cytotoxicity against isogenic chicken DT40 cell lines with known DNA damage response pathways - Rev3 mutant cell line (AID 743014); further: nearly all actives have a fitted effect of over 55% in size; further: potency means the concentration at half of the fitted maximal effect
[10] = qHTS assay for identifying genotoxic compounds that show differential cytotoxicity against isogenic chicken DT40 cell lines with known DNA damage response pathways - Rad54/Ku70 mutant cell line (AID 743015); further: nearly all actives have a fitted effect of over 60% in size; further: potency means the concentration at half of the fitted maximal effect
[11] = qHTS assay to identify small molecule antagonists of the androgen receptor (AR) signaling pathway - cell viability counter screen (AID 743033; further: nearly all actives have a fitted effect of over 45% in size)
[12] = qHTS assay to identify small molecule antagonists of the androgen receptor (AR) signaling pathway using the MDA cell line - cell viability counter screen (AID 743041; further: nearly all actives have a fitted effect of over 45% in size)
Procedure, shortened: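 In this qHTS counter assay, fluorescence intensity after CellTiter-Fluor addition indicated viability of MDA-kb2 AR-luc cells given compounds and R1881 for 16 h at 37C.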

[13] = qHTS assay to test for compound auto fluorescence at 535 nm (green) in HepG2 cell free culture (AID 720686)
[14] = target: Glucocorticoid receptor (Homo sapiens) (UniProt P04150); assay: qHTS assay to identify small molecule agonists of the glucocorticoid receptor (GR) signaling pathway (AID 720691; active means well fitted activation curve with a large enough effect in the signal ratio in the repeat runs, not every such curve was filed as active; the % refers to the signal ratio)
Procedure, shortened: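 Measures GR pathway activation through a GRE-beta-lactamase reporter stably integrated in HeLa cells, with 18 h compound treatment at 37 C and fluorescence detection using a FRET substrate.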

[15] = target: Glucocorticoid receptor (Homo sapiens) (UniProt P04150); assay: qHTS assay to identify small molecule antagonists of the glucocorticoid receptor (GR) signaling pathway (AID 720692; active means well fitted inhibition curve with a large enough effect in the signal ratio in the repeat runs, not every such curve was filed as active; the % refers to the signal ratio)
Procedure, shortened: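 Tox21 10K library screened in concentration-response for blockade of dexamethasone (5 nM final)-induced GRE-bla reporter activity in HeLa cells; 18 h treatment, fluorescence read.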

[16] = qHTS assay to identify small molecule antagonists of the glucocorticoid receptor (GR) signaling pathway - cell viability counter screen (AID 720693); further: nearly all actives have a fitted effect of over 55% in size
[17] = target: Androgen receptor (Homo sapiens) (UniProt P10275); assay: qHTS assay to identify small molecule agonists of the androgen receptor (AR) signaling pathway using the MDA cell line (AID 743040; further: nearly all actives have a fitted effect of over 20% in size)
Procedure, shortened: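 Cell-based luciferase reporter: MDA-kb2, MMTV promoter (AR + GR response elements). 16 h compound exposure at 37C; ONE-Glo, 30 min RT, luminescence.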

[18] = target: Androgen receptor (Homo sapiens) (UniProt P10275); assay: qHTS assay to identify small molecule antagonists of the androgen receptor (AR) signaling pathway using the MDA cell line (AID 743042; further: nearly all actives have a fitted effect of over 55% in size)
Procedure, shortened: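 MDA-kb2 cells (human breast carcinoma, stably carrying an MMTV-luciferase reporter responsive to AR and GR) were plated at 3,000 cells/well and preincubated 5 hr at 37C, then given compound plus R1881 agonist for 16 h. ONE-Glo luminescence was read.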

Measured: Potency

Sequence of Glucocorticoid receptor (Homo sapiens) (P04150 whole entry, looked up): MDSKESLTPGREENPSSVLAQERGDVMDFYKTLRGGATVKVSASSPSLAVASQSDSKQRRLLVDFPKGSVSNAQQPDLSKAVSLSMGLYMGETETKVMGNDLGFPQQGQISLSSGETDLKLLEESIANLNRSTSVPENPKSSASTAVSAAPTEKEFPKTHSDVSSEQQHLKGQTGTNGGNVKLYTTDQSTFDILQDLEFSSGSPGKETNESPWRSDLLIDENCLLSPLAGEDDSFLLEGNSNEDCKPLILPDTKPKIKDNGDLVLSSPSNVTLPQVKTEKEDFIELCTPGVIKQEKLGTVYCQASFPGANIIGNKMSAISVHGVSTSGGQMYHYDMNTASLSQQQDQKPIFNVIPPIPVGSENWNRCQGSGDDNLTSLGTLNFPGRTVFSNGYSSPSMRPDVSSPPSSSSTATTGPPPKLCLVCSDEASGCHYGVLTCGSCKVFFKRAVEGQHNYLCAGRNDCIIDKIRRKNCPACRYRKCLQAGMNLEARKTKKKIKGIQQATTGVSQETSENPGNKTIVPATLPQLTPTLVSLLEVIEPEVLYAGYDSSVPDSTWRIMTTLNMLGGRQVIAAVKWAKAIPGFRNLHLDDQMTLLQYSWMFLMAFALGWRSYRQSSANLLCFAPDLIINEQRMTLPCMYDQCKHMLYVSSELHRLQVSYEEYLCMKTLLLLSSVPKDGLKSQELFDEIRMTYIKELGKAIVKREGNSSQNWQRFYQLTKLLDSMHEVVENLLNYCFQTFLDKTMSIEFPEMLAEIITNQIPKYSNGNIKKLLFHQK
Sequence of Androgen receptor (Homo sapiens) (P10275 whole entry, looked up): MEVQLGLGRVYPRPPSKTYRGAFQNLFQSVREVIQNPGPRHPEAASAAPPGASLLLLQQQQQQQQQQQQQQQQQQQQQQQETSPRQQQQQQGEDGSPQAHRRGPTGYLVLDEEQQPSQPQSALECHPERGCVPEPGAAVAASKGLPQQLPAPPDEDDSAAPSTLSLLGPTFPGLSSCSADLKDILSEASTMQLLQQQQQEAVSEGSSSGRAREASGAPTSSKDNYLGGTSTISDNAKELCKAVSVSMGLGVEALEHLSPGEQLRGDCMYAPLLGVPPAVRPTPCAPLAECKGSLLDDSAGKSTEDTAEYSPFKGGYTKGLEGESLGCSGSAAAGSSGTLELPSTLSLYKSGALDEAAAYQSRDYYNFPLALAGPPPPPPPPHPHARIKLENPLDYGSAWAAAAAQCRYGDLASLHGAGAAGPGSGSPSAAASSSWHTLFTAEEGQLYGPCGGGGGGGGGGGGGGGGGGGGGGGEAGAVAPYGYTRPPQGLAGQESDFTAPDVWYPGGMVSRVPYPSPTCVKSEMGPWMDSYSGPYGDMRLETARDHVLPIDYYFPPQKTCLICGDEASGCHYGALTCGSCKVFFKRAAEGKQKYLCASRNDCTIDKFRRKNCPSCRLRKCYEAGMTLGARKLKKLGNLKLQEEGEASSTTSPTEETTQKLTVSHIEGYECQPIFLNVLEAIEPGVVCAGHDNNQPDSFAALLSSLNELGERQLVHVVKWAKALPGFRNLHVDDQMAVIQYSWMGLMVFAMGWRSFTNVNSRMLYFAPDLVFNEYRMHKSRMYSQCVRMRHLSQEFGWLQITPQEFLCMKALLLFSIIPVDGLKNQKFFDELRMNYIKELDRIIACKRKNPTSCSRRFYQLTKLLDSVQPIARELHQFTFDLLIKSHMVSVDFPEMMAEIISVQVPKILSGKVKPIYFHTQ

FC(F)(F)C(F)(F)C(F)(F)C(F)(F)C(F)(F)C(F)(F)CCI
not listed: [13] | [14] | [15] | [16] | [17] | [18]
inactive: all other assays above

CCCCCOC(=O)COc1cc(N2C(=O)C3=C(CCCC3)C2=O)c(F)cc1Cl
not listed: [6] | [8] | [10] | [17] | [18]
inactive: all other assays above

O=[N+]([O-])c1cccc(Cl)c1Cl
not listed: [7] | [15] | [17] | [18]
inactive: all other assays above

CCCOc1ccc2nc(NC(=O)OC)[nH]c2c1
active: [8] 0.237 µM | [9] 0.237 µM | [10] 0.335 µM
not listed: [7] | [14] | [15]
inactive: all other assays above

CN(C(=O)CCCOc1ccc2[nH]c(=O)ccc2c1)C1CCCCC1
not listed: [6] | [8] | [10] | [17] | [18]
inactive: all other assays above

CC(C)(C)c1ccc(S)cc1
inactive: [1] | [2] | [3] | [4] | [5] | [6] | [13] | [14] | [11] | [12]

Cc1ccccc1N=Nc1ccc(N=Nc2c(O)ccc3ccccc23)c(C)c1
not listed: [7] | [8] | [10] | [14] | [15] | [17] | [18]
inactive: all other assays above

Cn1c(NCCN(CCO)CCCc2ccc([N+](=O)[O-])cc2)cc(=O)n(C)c1=O
not listed: [13] | [14] | [15] | [17] | [18]
inactive: all other assays above

CCCCCCCCCC(=O)OCC
not listed: [7] | [9] | [14] | [15] | [17] | [18]
inactive: all other assays above

CCCCC(CC)(CO)CO
not listed: [7] | [9] | [14] | [15] | [17] | [18]
inactive: all other assays above

SC1CCCC1
not listed: [13] | [14] | [15] | [17] | [18]
inactive: all other assays above

CN1CCC(=C2c3ccccc3CCc3sccc32)CC1
active: [8] 6.68 µM | [9] 15 µM | [10] 11.9 µM
not listed: [7] | [15] | [17] | [18]
inactive: all other assays above

Source: PubChem BioAssay (Tox21)
